Shiga inhibitor: blocks Shiga toxin action in Vero cells; Vero cells, Shiga toxin protein synthesis inhibition reporter; 290,000 compounds, 9.2% hits; inhibition, % at 38.7 µM; in the data active = inhibition mostly above about 28%, no sharp cut-off; inactive = mostly below about 43%; note: 0% is about no effect
Pf growth 48h: P. falciparum growth inhibition at 48 hours (one generation); 310,000 compounds, 5.9% hits; P. falciparum luciferase growth in erythrocytes, 48 h; AID 504832; Potency, µM (series often up to 28.7 µM), for the others: at the highest dose activity change, negative = inhibition, hits mostly inhibitors; note: potency is the fitted concentration of half-maximal effect; % is set by controls: 0 for no effect and ±100 for the full control effect
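Luciferase-expressing parasites in RBCs, 2% Hct / 0.1% parasitemia final; RPMI 1640 + 0.5% Albumax; 37 C, 5% CO2, one generation; luminescence read-out, lower signal = inhibition.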
LmPK inhibitor: LmPK (Leishmania mexicana) enzyme inhibition | 290,000 compounds, 0.37% hits | purified LmPK, Kinase-Glo ATP luminescence, 1 h | Q27686 | Potency, µM (top dose mostly 57.5 µM), inactives show top-dose activity change, negative = inhibition, actives largely listed as inhibitors | AID 1721; note: potency is the fitted concentration of half-maximal effect; % is set by controls: 0 for no effect and ±100 for the full control effect
Target sequence (Q27686 whole entry, looked up): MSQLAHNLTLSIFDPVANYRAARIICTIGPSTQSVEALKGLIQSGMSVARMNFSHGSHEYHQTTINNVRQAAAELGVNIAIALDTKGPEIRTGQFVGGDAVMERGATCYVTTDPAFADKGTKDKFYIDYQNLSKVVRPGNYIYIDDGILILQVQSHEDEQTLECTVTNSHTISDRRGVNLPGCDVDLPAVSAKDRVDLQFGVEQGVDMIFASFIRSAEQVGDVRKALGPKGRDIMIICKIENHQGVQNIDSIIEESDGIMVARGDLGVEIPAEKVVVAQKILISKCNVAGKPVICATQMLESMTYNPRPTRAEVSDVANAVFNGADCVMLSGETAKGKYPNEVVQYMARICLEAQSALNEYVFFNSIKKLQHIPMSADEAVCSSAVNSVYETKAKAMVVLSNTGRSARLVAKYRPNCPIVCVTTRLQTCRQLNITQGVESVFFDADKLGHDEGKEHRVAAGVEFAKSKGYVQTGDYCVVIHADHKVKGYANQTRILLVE
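Screened at intermediate enzyme activity to detect both inhibitors and activators: LmPK at 0.1 nM, with a 0.5 nM enzyme column as activation reference. PEP 0.5 mM, ADP 0.1 mM; ATP detected by luminescence after 1 h.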
Pf growth 96h: P. falciparum growth inhibition at 96 hour, primary screen for plastid delayed-death inhibitors. P. falciparum luciferase reporter growth, 96 h. Potency, µM (top dose mostly 28.7 µM), for inactives: top-dose activity change, negative = inhibition, actives largely listed as inhibitors. 320,000 compounds, 6.9% hits; note: potency is the fitted concentration of half-maximal effect; % is set by controls: 0 for no effect and ±100 for the full control effect
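Compounds incubated with erythrocytes infected by luciferase-expressing P. falciparum (2% hematocrit, 0.05% parasitemia final) for 96 hours, 37 C in 5% CO2. Growth inhibition scored as decreased luciferase luminescence.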
Cycloheximide cs: affects cycloheximide protein synthesis inhibition readout, counter-screen. cell reporter, cycloheximide protein synthesis inhibition counterscreen. max response, %. 300,000 compounds, 12% hits. AID 2314; in the data active = max response mostly above about 13%, no sharp cut-off; inactive = mostly below about 14%; note: read at 38.3 µM for the half of the compounds with a filed dose; 0% is about no effect
The depositor's hits bear a star; ? = inconclusive; . = no result shown; + = active, no number; [ ] = dose if it differs, or a comment. The list is not random: actives were taken first. Their share in the collection is about 22%. Unless noted, calls come from the whole dose curve; as a rule, active = well fitted inhibition curve with a large enough effect; inconclusive = small, poorly fitted or top-dose-only effect, or another doubt; inactive = no such curve, though single readings can be large or run the other way.

SMILES | Shiga inhibitor | Pf growth 48h | LmPK inhibitor | Pf growth 96h | Cycloheximide cs
O=C(O)CCn1c(SCCOc2ccccc2)nc2ccccc21 | . | 17% | -4% | 12µM* | 14*
O=C(NCc1ccccc1)C1=C[C@H](c2ccc(Br)cc2)C[C@H](OCc2ccc(CO)cc2)O1 | 14 | ? | 1% | 1.7µM* | -1
COc1cccc2cc(C(=O)NC(C)C3CCCO3)c(=O)oc12 (stereo not given) | 63* | 68% | 3% | . | 45*
CC(C)(C)c1cc(NC(=O)c2cccnc2)no1 | 79 | 37% | -26% | -25% | 31*
COC(=O)C1=C(C)N(c2ccc(F)cc2)/C(=C/c2ccc(O)cc2)C1=O | -10 | -17% | -11% | ? | -6
Cc1ccc(CNC(=O)CSc2nc3ccsc3c(=O)n2NC(=O)c2ccccc2)cc1 | 32 | 59% | -5% | 37% | 3
COc1cc(CC(NC(C)=O)C(=O)NC2CCN(C(=O)Nc3ccccc3C)CC2)cc(OC)c1 (stereo not given) | 38 | 14% | -2% | 1.7µM* | -2
COc1cccc(OCC(=O)NNC(=O)C(=O)Nc2cccc(C)c2)c1 | 60 | 41% | -1% | 55% | 28*
CS(=O)(=O)c1ccc(C(=O)Nc2cc(S(C)(=O)=O)ccc2Cl)cc1 | -23 | 5% | 4% | 7% | 0
O=C(Nc1ccc(S(=O)(=O)N2CCOCC2)cc1)C1CCN(S(=O)(=O)c2ccccc2)CC1 | . | ? | . | 2.9µM* | .
O=C1NCCN(Cc2c(F)cccc2Cl)C1CC(=O)N1CCCO1 (stereo not given) | 13 | 0% | 2% | ? | -3
COc1ccc(Nc2nccc(-c3ccc(C#N)cc3)n2)cc1 | -12 | -19% | -1% | 5.9µM* | 8
COc1ccc2[nH]c(=O)c(CN(CC3CCCO3)C(=S)Nc3cccc(C)c3)cc2c1 (stereo not given) | -8 | ? | -1% | 25% | -1
NNS(=O)(=O)c1ccc(Sc2ccccn2)c([N+](=O)[O-])c1 | 36 | 10% | 7% | 17% | 15*
CN1CCN(c2ccccc2NC(=O)c2sc3ccccc3c2Cl)CC1 | 26 | ? | 1% | 82% | -4
CCc1cc(C(=O)NNC(=S)Nc2cccc(C)c2)cs1 | 66* | 135% | -8% | 77% | 28*
CCN1CCN(c2nc(SC)nc3sc4c(c23)CC(C)(C)OC4)CC1 | 9 | 1.7µM* | 0% | 28% | -1
COc1cc(-c2nnc3sc(-c4cccs4)nn23)cc(OC)c1OC | -5 | -20% | -2% | . | -3
COc1ccc2[nH]c(=O)c(CN(C(=O)C(C)C)c3ccccc3OC)cc2c1 | . | -39% | -3% | -23% | 0
COc1ccccc1/C=C/C(=O)Nc1ccc2c(c1)CCC2 | 34* | -27% | 3% | -55% | 35*
Cc1ccc(N(C)C(=O)c2ccc(CNc3c(N4CCC(C)CC4)c(=O)c3=O)cc2)cc1 | -2 | 9.3µM* | 1% | ? | 0
Cc1ccc(NC(=O)c2ccc(Br)o2)cc1S(=O)(=O)N(C)C | 78* | -3% | -1% | 21% | 24*
NC(=S)NNc1cccc2cccnc12 | 39* | 7.4µM* | -10% | ? | 19*
COc1ccc(C(=O)/C=C/c2cc(OC)c(O)c(OC)c2)c(F)c1 | 9 | -7% | 0% | ? | 6
Cc1cccc(NC(=S)NC2CC3C=CC2C3)c1 (stereo not given) | 35 | 0% | 2% | ? | 3
SMILES | Shiga inhibitor | Pf growth 48h | LmPK inhibitor | Pf growth 96h | Cycloheximide cs
O=C(COC(=O)/C=C/c1ccc2c(c1)OCO2)Nc1ccc(S(=O)(=O)N2CCCC2)cc1 | 14 | 1% | 2% | 2% | -2
O=C(CCCn1c(=S)[nH]c2cc3c(cc2c1=O)OCO3)NCc1ccccc1Cl | -5 | 2% | -1% | 31% | -1
Nc1nn2cc(-c3ccc(Br)cc3)nc2c2ccccc12 | 125* | -38% | ? | 80% | 62*
O=S(=O)(c1ccccc1)N1CCN(c2nnc(-c3ccccc3)c3ccccc23)CC1 | -9 | ? | 1% | 4.1µM* | 0
COC(=O)C1=C(C(=O)OC)[C@@H]2N(C)c3ccc(OC)cc3[C@@]23C[C@@H](C(=O)OC)N(S(=O)(=O)c2ccc(OC)cc2)C3=N1 | -2 | 9.3µM* | -3%[11.5 µM] | ? | -3
NC(=NCCc1ccccc1)c1cccc([N+](=O)[O-])c1 | 4 | ? | -3% | 0% | -1
COc1cc(C2Nc3ccc4ccccc4c3C3=C2C(=O)CC(C)(C)C3)ccc1OCC(=O)O (stereo not given) | . | ? | 5% | 0.93µM* | 0
COc1ccc2[nH]c(=O)c(CN(Cc3cccs3)S(=O)(=O)c3cccc4nsnc34)cc2c1 | -4 | 7.4µM* | 4% | -7% | 1
CCOC(=O)c1[nH]c(C=O)c(C(=O)OCC)c1C | -3 | ? | 6% | ? | -3
O=C(COC(=O)c1ccncc1)Nc1ccccc1 | 59 | 0% | -7% | 67% | 21*
COc1ccc(-c2n[nH]c(=S)nc2-c2ccc(OC)cc2)cc1 | -6 | 36% | -6% | 27% | -4
Fc1cccc2sc(N3CCCC3)nc12 | 89* | 92% | -20% | 64% | 43*
Cc1ccc(S(=O)(=O)Nc2cc(C(=O)NCCN(C)C)ccc2N2CCCCC2)cc1 | -4 | 9.3µM* | 4% | ? | -2
COc1ccc(/C=N/OC(=O)c2ccc(Cl)cc2)c(Cl)c1OC | 15 | -4% | 2% | 51% | -3
COc1c(F)c(F)c(C(=O)O)c(Nc2ccc(C)cc2C)c1F | 9 | 36% | 11% | -16% | -2
COc1ccc(C(=O)N/N=C/C2CC=CCC2)cc1OC (stereo not given) | 11 | 2% | -1% | -26% | 13
CN1CCN(c2oc(-c3ccccc3)nc2S(=O)(=O)c2ccc(Br)cc2)CC1 | 15 | ? | -1% | 44% | -2
Cc1ccc(NC(=O)C2COc3ccccc3O2)nc1 (stereo not given) | 56 | . | -6% | ? | 40*
C=CCNc1nc(NC(C)(C)CO)nc(OCC)n1 | -2 | 4% | 2% | 7.4µM* | 0
O=C(Nc1nc2ccccc2s1)c1cc(-c2ccco2)nc2ccccc12 | 60* | 35% | 1% | 41% | 50*
Cc1cc(=O)[nH]c2ccc(S(=O)(=O)NCc3ccccc3)cc12 | -6 | -4% | 3% | 19% | -2
CCOc1ccc(CN2CCN(Cc3[nH]c4ccccc4c3C)CC2CCO)cc1 (stereo not given) | -23 | ? | -3% | 10µM* | -3
O=c1[nH]c(=S)[nH]c2c1CN(Cc1ccc(F)cc1)CC2 | -6 | -15% | -1% | 46% | 12
COc1ccc(-c2nc3ccccc3[nH]2)cc1 | 27 | . | 13µM* | -24% | 25*
O=C(O)c1ccc2c(c1)C(=O)N([C@H](Cc1ccc(O)cc1)C(=O)O)C2=O | -6 | ? | . | ? | 0
COc1ccc(OCc2cc(C(=O)NC(C)c3csc(C)n3)no2)c(Cl)c1 (stereo not given) | 62* | 39% | 8% | 23% | 63*
COc1cc(OC)cc(C(=O)Nc2cccc(NC(C)=O)c2)c1 | 6 | 27% | -10% | -27% | 3
Cc1cc(Cl)c(S(=O)(=O)NC(C(=O)O)C(C)C)cc1OCC(=O)NC1CCCCC1 (stereo not given) | -15 | . | -1% | 47% | -4
CCNC(=O)c1ccc(-n2nc(C)cc2-c2ccccc2)cc1 | -16 | ? | 0% | 1.5µM* | -3
Cc1ccc(S(=O)(=O)Nc2cccc3cccnc23)c([N+](=O)[O-])c1 | -5 | 2.6µM* | 1% | 1% | -2
